# Assay results reported in the supplement of paper PMC8728848.
# This is one part of a sample in which the strongest signals are shown more often than they occur.
# B1: HPL (Tachypleus tridentatus) (protein)
# chain: MEDDCTCVTDRSLEGKLMKHPSTPAVYQILDGCRRLVPNPPTYNNIYKNWECIQSNILEKLLCKCDSLSNGAELIKGSGDTVYLLSNGVKRPIADPETFNGFCFDWNKIKTYSDIVINSLSTGPIIIIKHHHHHH
# How the values were obtained:
# Experiment in all cases: glycan array binding signal (z-score within array); higher = stronger binding
# Details in all cases: glycan notation: IUPAC condensed, linker removed
# Fuc(a1-2)Gal = molecular target: Fuc(a1-2)Gal
# Procedure, shortened: (§1)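 The binding signal is a Z-score computed within each array. Data were drawn from 3228 arrays in the Consortium for Functional Glycomics database, restricted to those with a known protein sequence. Scores were averaged over arrays of the same protein sequence at different concentrations or buffers, and over linkers, and negative values can be taken as non-binding.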
# [1] = molecular target: Fuc(a1-2)Gal(b1-3)GlcNAc(b1-2)Man(a1-3)[Fuc(a1-2)Gal(b1-3)GlcNAc(b1-2)Man(a1-6)]Man(b1-4)GlcNAc(b1-4)GlcNAc
# Procedure, shortened: as §1
# [2] = molecular target: Fuc(a1-2)Gal(b1-3)GlcNAc(b1-3)[Neu5Ac(a2-6)Gal(b1-4)GlcNAc(b1-6)]Gal(b1-4)Glc
# Procedure, shortened: as §1
# [3] = molecular target: Fuc(a1-2)Gal(b1-4)GlcNAc(b1-2)Man(a1-3)[Fuc(a1-2)Gal(b1-4)GlcNAc(b1-2)Man(a1-6)]Man(b1-4)GlcNAc(b1-4)[Fuc(a1-6)]GlcNAc
# Procedure, shortened: as §1
# [4] = molecular target: Fuc(a1-2)Gal(b1-4)[Fuc(a1-3)]GlcNAc(b1-2)[Fuc(a1-2)Gal(b1-4)[Fuc(a1-3)]GlcNAc(b1-4)]Man(a1-3)[Fuc(a1-2)Gal(b1-4)[Fuc(a1-3)]GlcNAc(b1-2)Man(a1-6)]Man(b1-4)GlcNAc(b1-4)GlcNAc
# Procedure, shortened: as §1
# [5] = molecular target: Fuc(a1-2)Gal6S(b1-3)GlcNAc
# Procedure, shortened: as §1
# [6] = molecular target: Fuc(a1-2)[Gal(a1-3)]Gal(b1-3)GlcNAc(b1-2)Man(a1-3)[Fuc(a1-2)[Gal(a1-3)]Gal(b1-3)GlcNAc(b1-2)Man(a1-6)]Man(b1-4)GlcNAc(b1-4)GlcNAc
# Procedure, shortened: as §1
# [7] = molecular target: Gal(a1-3)Gal(b1-3)GlcNAc(b1-2)Man(a1-3)[Gal(a1-3)Gal(b1-3)GlcNAc(b1-2)Man(a1-6)]Man(b1-4)GlcNAc(b1-4)GlcNAc
# Procedure, shortened: as §1
# [8] = molecular target: Gal(a1-3)Gal(b1-3)[Fuc(a1-4)]GlcNAc(b1-2)Man(a1-3)[Gal(a1-3)Gal(b1-3)[Fuc(a1-4)]GlcNAc(b1-2)Man(a1-6)]Man(b1-4)GlcNAc(b1-4)GlcNAc
# Procedure, shortened: as §1
# Gal(a1-3)Gal(b1-4)Glc = molecular target: Gal(a1-3)Gal(b1-4)Glc
# Procedure, shortened: as §1
# Gal(a1-6)Glc = molecular target: Gal(a1-6)Glc
# Procedure, shortened: as §1
# Gal(b1-3)GlcNAc = molecular target: Gal(b1-3)GlcNAc
# Procedure, shortened: as §1
# [9] = molecular target: Gal(b1-3)GlcNAc(b1-3)Gal(b1-4)[Fuc(a1-3)]GlcNAc
# Procedure, shortened: as §1
# [10] = molecular target: Gal(b1-3)GlcNAc(b1-3)GalNAc
# Procedure, shortened: as §1
# [11] = molecular target: Gal(b1-3)[Fuc(a1-4)]GlcNAc(b1-2)Man
# Procedure, shortened: as §1
# [12] = molecular target: Gal(b1-3)[Fuc(a1-4)]GlcNAc(b1-3)Gal(b1-3)[Fuc(a1-4)]GlcNAc
# Procedure, shortened: as §1
# [13] = molecular target: Gal(b1-4)GlcNAc(a1-6)Gal(b1-4)GlcNAc
# Procedure, shortened: as §1
# [14] = molecular target: Gal(b1-4)GlcNAc(b1-2)Man(a1-3)[GlcNAc(b1-2)Man(a1-6)]Man(b1-4)GlcNAc(b1-4)GlcNAc
# Procedure, shortened: as §1
# [15] = molecular target: Gal(b1-4)GlcNAc(b1-2)[Gal(b1-4)GlcNAc(b1-4)]Man(a1-3)[GlcNAc(b1-4)][Gal(b1-4)GlcNAc(b1-2)Man(a1-6)]Man(b1-4)GlcNAc(b1-4)GlcNAc
# Procedure, shortened: as §1
# [16] = molecular target: Gal(b1-4)GlcNAc(b1-3)Gal(b1-4)GlcNAc(b1-2)[Gal(b1-4)GlcNAc(b1-3)Gal(b1-4)GlcNAc(b1-6)]Man(a1-6)[Gal(b1-4)GlcNAc(b1-3)Gal(b1-4)GlcNAc(b1-2)Man(a1-3)]Man(b1-4)GlcNAc(b1-4)GlcNAc
# Procedure, shortened: as §1
# [17] = molecular target: Gal(b1-4)GlcNAc(b1-3)Gal(b1-4)GlcNAc(b1-3)Gal(b1-4)GlcNAc(b1-3)Gal(b1-4)GlcNAc(b1-3)Gal(b1-4)GlcNAc(b1-3)Gal(b1-4)GlcNAc(b1-2)Man(a1-3)[Gal(b1-4)GlcNAc(b1-3)Gal(b1-4)GlcNAc(b1-3)Gal(b1-4)GlcNAc(b1-3)Gal(b1-4)GlcNAc(b1-3)Gal(b1-4)GlcNAc(b1-3)Gal(b1-4)GlcNAc(b1-2)Man(a1-6)]Man(b1-4)GlcNAc(b1-4)GlcNAc
# Procedure, shortened: as §1
# Gal6S(b1-4)GlcNAc = molecular target: Gal6S(b1-4)GlcNAc
# Procedure, shortened: as §1
# [18] = molecular target: GalNAc(b1-3)Gal(a1-6)Gal(b1-4)Glc
# Procedure, shortened: as §1
# [19] = molecular target: GalNAc(b1-4)GlcNAc(b1-2)Man
# Procedure, shortened: as §1
# [20] = molecular target: GlcNAc(a1-3)Gal(b1-4)GlcNAc
# Procedure, shortened: as §1
# [21] = molecular target: GlcNAc(a1-6)Gal(b1-4)GlcNAc
# Procedure, shortened: as §1
# [22] = molecular target: GlcNAc(b1-3)Gal(b1-4)GlcNAc(b1-2)Man(a1-3)[GlcNAc(b1-3)Gal(b1-4)GlcNAc(b1-2)Man(a1-6)]Man(b1-4)GlcNAc(b1-4)[Fuc(a1-6)]GlcNAc
# Procedure, shortened: as §1
# [23] = molecular target: GlcNAc(b1-3)Gal(b1-4)GlcNAc(b1-2)[GlcNAc(b1-3)Gal(b1-4)GlcNAc(b1-6)]Man(a1-6)[GlcNAc(b1-3)Gal(b1-4)GlcNAc(b1-2)Man(a1-3)]Man(b1-4)GlcNAc(b1-4)GlcNAc
# Procedure, shortened: as §1
# [24] = molecular target: GlcNAc(b1-3)Gal(b1-4)GlcNAc(b1-3)Gal(b1-4)GlcNAc(b1-3)GalNAc
# Procedure, shortened: as §1
# GlcNAc(b1-3)Man = molecular target: GlcNAc(b1-3)Man
# Procedure, shortened: as §1
# Kdn(a2-3)Gal(b1-4)GlcNAc = molecular target: Kdn(a2-3)Gal(b1-4)GlcNAc
# Procedure, shortened: as §1
# Kdn(a2-6)Gal(b1-4)GlcNAc = molecular target: Kdn(a2-6)Gal(b1-4)GlcNAc
# Procedure, shortened: as §1
# [25] = molecular target: Neu5Ac(a2-3)Gal(b1-3)GalNAc
# Procedure, shortened: as §1
# [26] = molecular target: Neu5Ac(a2-3)Gal(b1-3)GlcNAc(b1-2)Man(a1-3)[Neu5Ac(a2-3)Gal(b1-3)GlcNAc(b1-2)Man(a1-6)]Man(b1-4)GlcNAc(b1-4)GlcNAc
# Procedure, shortened: as §1
# [27] = molecular target: Neu5Ac(a2-3)Gal(b1-4)GlcNAc(b1-3)Gal(b1-4)GlcNAc(b1-3)Gal(b1-4)GlcNAc(b1-2)Man(a1-3)[Neu5Ac(a2-3)Gal(b1-4)GlcNAc(b1-3)Gal(b1-4)GlcNAc(b1-3)Gal(b1-4)GlcNAc(b1-2)Man(a1-6)]GalNAc
# Procedure, shortened: as §1
# [28] = molecular target: Neu5Ac(a2-3)Gal(b1-4)GlcNAc(b1-3)[Neu5Ac(a2-3)Gal(b1-4)GlcNAc(b1-6)]GalNAc
# Procedure, shortened: as §1
# [29] = molecular target: Neu5Ac(a2-6)Gal(b1-4)GlcNAc(b1-3)Gal(b1-4)GlcNAc(b1-6)[Gal(b1-3)]GalNAc
# Procedure, shortened: as §1
# [30] = molecular target: Neu5Ac(a2-6)Gal(b1-4)GlcNAc(b1-3)[Neu5Ac(a2-6)Gal(b1-4)GlcNAc(b1-6)]GalNAc
# Procedure, shortened: as §1
# [31] = molecular target: Neu5Ac9Ac(a2-3)Gal(b1-4)GlcNAc
# Procedure, shortened: as §1
# [32] = molecular target: Neu5Gc(a2-3)Gal(b1-3)GlcNAc
# Procedure, shortened: as §1
binder,measurement,setting,value
B1,glycan array binding signal (z-score),Fuc(a1-2)Gal,-0.153
same,glycan array binding signal (z-score),[1],4.15
same,glycan array binding signal (z-score),[2],-0.343
same,glycan array binding signal (z-score),[3],3.19
same,glycan array binding signal (z-score),[4],2.19
same,glycan array binding signal (z-score),[5],0.027
same,glycan array binding signal (z-score),[6],-0.163
same,glycan array binding signal (z-score),[7],3.2
same,glycan array binding signal (z-score),[8],2.31
same,glycan array binding signal (z-score),Gal(a1-3)Gal(b1-4)Glc,0.05
same,glycan array binding signal (z-score),Gal(a1-6)Glc,1.55
same,glycan array binding signal (z-score),Gal(b1-3)GlcNAc,-0.177
same,glycan array binding signal (z-score),[9],-0.309
same,glycan array binding signal (z-score),[10],-0.36
same,glycan array binding signal (z-score),[11],1.71
same,glycan array binding signal (z-score),[12],-0.131
same,glycan array binding signal (z-score),[13],-0.342
same,glycan array binding signal (z-score),[14],-0.178
same,glycan array binding signal (z-score),[15],5.11
same,glycan array binding signal (z-score),[16],2.19
same,glycan array binding signal (z-score),[17],-0.206
same,glycan array binding signal (z-score),Gal6S(b1-4)GlcNAc,-0.335
same,glycan array binding signal (z-score),[18],-0.402
same,glycan array binding signal (z-score),[19],-0.379
same,glycan array binding signal (z-score),[20],-0.255
same,glycan array binding signal (z-score),[21],-0.429
same,glycan array binding signal (z-score),[22],0.104
same,glycan array binding signal (z-score),[23],0.395
same,glycan array binding signal (z-score),[24],-0.251
same,glycan array binding signal (z-score),GlcNAc(b1-3)Man,0.24
same,glycan array binding signal (z-score),Kdn(a2-3)Gal(b1-4)GlcNAc,-0.185
same,glycan array binding signal (z-score),Kdn(a2-6)Gal(b1-4)GlcNAc,-0.279
same,glycan array binding signal (z-score),[25],-0.291
same,glycan array binding signal (z-score),[26],2.02
same,glycan array binding signal (z-score),[27],1.54
same,glycan array binding signal (z-score),[28],-0.093
same,glycan array binding signal (z-score),[29],-0.132
same,glycan array binding signal (z-score),[30],0.127
same,glycan array binding signal (z-score),[31],-0.231
same,glycan array binding signal (z-score),[32],-0.215
